One may read the inhibition as the change of the read-out against control, counted positive when it falls.

These results are taken from ChEMBL document CHEMBL1961873, “Compounds: GSK PKIS; Assays: Nanosyn kinase panel” (2012).

SMILES strings stand for the structures.

Test [1] has as its system Tyrosine-protein kinase ABL1 (Homo sapiens), P00519 [T315I]. The following applies: at 1 µM.
In test [2] the test system is Tyrosine-protein kinase ABL1 (Homo sapiens), P00519 [Y253F]. The following applies: at 0.1 µM.
Test [3] has the same test system. The following applies: at 1 µM.
Test [4] concerns the target Tyrosine-protein kinase ABL1 (Homo sapiens) (UniProt P00519). The following applies: at 0.1 µM.
Test [5] has the same target. Particulars: at 1 µM.
The target of test [6] is ALK tyrosine kinase receptor (Homo sapiens) (UniProt Q9UM73). Particulars: at 0.1 µM.
ALK tyrosine kinase receptor (Homo sapiens), sequence (Q9UM73 19-1620 limits assumed): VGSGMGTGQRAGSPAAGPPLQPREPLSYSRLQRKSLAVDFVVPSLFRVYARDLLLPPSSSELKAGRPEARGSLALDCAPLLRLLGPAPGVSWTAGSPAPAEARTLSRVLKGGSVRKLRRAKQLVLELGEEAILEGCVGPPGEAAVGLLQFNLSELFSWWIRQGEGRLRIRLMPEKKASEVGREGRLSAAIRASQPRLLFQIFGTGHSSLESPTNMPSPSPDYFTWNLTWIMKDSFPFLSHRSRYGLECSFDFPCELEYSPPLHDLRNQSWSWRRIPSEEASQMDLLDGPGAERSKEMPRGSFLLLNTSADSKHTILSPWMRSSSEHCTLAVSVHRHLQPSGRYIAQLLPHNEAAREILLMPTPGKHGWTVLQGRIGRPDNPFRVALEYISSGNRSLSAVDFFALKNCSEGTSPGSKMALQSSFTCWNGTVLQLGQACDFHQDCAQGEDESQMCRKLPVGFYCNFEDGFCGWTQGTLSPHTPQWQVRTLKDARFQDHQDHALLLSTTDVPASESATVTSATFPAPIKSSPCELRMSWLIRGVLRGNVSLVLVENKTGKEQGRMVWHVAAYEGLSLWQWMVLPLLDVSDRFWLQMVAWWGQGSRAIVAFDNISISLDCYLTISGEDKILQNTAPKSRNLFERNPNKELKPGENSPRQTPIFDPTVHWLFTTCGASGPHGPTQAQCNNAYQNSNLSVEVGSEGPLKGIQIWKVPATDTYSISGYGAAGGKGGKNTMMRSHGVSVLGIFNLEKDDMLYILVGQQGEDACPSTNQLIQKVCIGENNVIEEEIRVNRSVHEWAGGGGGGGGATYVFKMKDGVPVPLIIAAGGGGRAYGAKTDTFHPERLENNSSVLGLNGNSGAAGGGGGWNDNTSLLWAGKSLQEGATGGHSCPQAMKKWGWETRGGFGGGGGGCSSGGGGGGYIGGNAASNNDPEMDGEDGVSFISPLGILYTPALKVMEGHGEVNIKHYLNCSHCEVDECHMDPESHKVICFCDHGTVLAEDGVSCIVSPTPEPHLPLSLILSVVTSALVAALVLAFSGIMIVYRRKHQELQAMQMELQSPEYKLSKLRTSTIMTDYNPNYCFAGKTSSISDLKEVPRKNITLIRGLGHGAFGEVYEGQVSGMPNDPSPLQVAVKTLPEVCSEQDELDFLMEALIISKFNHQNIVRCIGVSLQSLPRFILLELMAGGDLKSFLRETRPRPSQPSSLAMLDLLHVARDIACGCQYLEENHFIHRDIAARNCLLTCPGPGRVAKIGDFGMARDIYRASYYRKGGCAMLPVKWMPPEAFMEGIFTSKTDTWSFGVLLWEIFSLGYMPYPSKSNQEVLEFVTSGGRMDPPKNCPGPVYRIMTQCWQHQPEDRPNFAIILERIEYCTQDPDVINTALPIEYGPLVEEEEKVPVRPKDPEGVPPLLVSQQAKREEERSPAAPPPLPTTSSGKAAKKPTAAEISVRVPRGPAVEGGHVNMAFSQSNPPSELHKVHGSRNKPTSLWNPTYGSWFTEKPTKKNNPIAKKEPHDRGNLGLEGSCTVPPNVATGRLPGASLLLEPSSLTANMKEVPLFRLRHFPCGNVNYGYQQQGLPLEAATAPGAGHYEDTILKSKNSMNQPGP
The target is the same in test [7]. The following applies: at 1 µM.
For test [8], the target named is Tyrosine-protein kinase ABL2 (Homo sapiens) (UniProt P42684). Particulars: at 0.1 µM.
Tyrosine-protein kinase ABL2 (Homo sapiens), sequence (P42684 whole entry): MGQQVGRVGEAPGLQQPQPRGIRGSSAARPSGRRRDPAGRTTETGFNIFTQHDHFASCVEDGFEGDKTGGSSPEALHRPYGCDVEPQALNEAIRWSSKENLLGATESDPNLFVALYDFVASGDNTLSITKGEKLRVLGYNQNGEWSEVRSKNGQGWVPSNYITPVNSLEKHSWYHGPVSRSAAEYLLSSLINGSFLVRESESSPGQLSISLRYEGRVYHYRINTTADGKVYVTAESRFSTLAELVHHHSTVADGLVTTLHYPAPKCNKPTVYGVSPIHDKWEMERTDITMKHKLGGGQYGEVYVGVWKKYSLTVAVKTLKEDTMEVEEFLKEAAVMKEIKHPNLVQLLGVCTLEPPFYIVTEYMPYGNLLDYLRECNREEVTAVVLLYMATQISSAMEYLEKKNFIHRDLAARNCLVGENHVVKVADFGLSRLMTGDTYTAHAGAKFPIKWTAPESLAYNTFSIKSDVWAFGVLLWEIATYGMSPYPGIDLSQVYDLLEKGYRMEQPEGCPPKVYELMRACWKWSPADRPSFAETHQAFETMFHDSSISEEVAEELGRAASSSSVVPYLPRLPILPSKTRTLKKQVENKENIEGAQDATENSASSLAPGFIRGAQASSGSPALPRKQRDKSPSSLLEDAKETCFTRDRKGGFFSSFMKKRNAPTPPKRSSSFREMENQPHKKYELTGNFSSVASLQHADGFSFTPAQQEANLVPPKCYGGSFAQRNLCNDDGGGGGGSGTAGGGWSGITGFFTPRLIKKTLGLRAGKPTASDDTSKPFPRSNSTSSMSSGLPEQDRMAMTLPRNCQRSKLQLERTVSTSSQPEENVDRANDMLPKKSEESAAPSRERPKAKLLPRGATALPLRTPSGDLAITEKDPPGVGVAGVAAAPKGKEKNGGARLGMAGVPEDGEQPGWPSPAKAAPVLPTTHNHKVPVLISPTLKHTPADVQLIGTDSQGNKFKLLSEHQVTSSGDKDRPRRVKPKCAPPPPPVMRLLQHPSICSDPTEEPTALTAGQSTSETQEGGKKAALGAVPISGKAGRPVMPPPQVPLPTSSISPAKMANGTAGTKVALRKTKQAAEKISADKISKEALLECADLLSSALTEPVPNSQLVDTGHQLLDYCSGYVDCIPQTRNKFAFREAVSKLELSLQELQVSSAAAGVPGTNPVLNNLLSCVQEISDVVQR
For test [9] the target is unchanged. The following applies: at 1 µM.
Test [10] has as its target Tyrosine-protein kinase receptor UFO (Homo sapiens) (UniProt P30530). Particulars: at 0.1 µM.
For test [11] the target is unchanged. Particulars: at 1 µM.
Test [12] deals with Tyrosine-protein kinase Blk (Homo sapiens) (UniProt P51451). Particulars: at 0.1 µM.
Test [13] shares this target. Particulars: at 1 µM.
Test [14] has as its target T1, Cytoplasmic tyrosine-protein kinase BMX (Homo sapiens) (UniProt P51813).
T1 sequence (whole entry): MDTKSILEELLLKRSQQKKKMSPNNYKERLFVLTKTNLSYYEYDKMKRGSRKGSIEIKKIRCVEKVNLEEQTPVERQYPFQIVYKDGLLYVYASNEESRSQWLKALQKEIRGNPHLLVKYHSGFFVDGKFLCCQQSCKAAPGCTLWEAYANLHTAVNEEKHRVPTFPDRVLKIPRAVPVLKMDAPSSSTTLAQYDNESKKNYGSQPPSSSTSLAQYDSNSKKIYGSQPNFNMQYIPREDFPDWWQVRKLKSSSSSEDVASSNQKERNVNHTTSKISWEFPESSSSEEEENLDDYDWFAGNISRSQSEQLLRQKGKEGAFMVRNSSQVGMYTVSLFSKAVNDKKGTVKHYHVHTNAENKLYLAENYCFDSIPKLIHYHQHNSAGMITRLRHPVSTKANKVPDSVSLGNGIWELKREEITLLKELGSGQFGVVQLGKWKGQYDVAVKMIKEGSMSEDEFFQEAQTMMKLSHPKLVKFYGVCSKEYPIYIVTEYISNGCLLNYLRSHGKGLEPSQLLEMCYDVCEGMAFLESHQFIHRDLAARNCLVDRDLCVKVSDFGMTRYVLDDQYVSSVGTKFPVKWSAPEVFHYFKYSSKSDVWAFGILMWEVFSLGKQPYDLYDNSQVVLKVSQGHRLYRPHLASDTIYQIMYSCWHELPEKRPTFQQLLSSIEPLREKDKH
Particulars: at 0.1 µM.

Test [15] has as its target T1, Cytoplasmic tyrosine-protein kinase BMX (Homo sapiens). Particulars: at 1 µM.
Test [16] deals with Protein-tyrosine kinase 6 (Homo sapiens) (UniProt Q13882). The following applies: at 0.1 µM.
Protein-tyrosine kinase 6 (Homo sapiens), sequence (Q13882 whole entry, looked up): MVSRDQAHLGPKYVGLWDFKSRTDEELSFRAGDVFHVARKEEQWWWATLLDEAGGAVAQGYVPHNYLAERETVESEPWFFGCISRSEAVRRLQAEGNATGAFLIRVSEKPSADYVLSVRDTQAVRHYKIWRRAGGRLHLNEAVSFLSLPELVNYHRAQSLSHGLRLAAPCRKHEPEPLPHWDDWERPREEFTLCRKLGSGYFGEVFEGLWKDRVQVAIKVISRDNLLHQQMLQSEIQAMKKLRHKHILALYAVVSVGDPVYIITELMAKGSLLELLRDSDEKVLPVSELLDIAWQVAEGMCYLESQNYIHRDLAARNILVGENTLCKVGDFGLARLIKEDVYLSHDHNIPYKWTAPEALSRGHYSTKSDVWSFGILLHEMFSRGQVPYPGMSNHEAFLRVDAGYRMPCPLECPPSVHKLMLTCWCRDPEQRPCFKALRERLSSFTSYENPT
Test [17] has the same target. Particulars: at 1 µM.
In test [18] the target is Tyrosine-protein kinase BTK (Homo sapiens) (UniProt Q06187). The following applies: at 0.1 µM.
Tyrosine-protein kinase BTK (Homo sapiens), sequence (Q06187 whole entry): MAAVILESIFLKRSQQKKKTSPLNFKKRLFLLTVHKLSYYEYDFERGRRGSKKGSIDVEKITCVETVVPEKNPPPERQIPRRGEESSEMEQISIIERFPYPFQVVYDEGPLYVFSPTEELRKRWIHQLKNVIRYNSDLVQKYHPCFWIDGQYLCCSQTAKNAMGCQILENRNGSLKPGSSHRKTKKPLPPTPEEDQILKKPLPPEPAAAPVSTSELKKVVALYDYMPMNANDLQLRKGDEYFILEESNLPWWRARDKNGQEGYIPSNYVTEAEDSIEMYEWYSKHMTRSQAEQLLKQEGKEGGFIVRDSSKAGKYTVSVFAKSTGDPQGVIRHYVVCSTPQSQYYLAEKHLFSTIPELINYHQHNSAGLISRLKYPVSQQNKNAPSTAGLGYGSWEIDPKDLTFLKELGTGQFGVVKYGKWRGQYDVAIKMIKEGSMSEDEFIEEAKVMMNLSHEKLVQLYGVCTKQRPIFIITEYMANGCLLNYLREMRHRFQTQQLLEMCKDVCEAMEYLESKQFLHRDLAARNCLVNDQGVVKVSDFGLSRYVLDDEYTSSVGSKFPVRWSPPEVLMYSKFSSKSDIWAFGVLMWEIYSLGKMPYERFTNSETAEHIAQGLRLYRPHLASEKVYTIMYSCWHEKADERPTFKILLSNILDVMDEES
Test [19] shares this target. Particulars: at 1 µM.
Test [20] concerns the target Tyrosine-protein kinase CSK (Homo sapiens) (UniProt P41240). The following applies: at 0.1 µM.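 Note: value given is the averaged percent inhibition of CSK kinase activity, from the GSK PKIS kinase inhibitor set screening panel.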

Tyrosine-protein kinase receptor UFO (Homo sapiens), sequence (P30530 whole entry): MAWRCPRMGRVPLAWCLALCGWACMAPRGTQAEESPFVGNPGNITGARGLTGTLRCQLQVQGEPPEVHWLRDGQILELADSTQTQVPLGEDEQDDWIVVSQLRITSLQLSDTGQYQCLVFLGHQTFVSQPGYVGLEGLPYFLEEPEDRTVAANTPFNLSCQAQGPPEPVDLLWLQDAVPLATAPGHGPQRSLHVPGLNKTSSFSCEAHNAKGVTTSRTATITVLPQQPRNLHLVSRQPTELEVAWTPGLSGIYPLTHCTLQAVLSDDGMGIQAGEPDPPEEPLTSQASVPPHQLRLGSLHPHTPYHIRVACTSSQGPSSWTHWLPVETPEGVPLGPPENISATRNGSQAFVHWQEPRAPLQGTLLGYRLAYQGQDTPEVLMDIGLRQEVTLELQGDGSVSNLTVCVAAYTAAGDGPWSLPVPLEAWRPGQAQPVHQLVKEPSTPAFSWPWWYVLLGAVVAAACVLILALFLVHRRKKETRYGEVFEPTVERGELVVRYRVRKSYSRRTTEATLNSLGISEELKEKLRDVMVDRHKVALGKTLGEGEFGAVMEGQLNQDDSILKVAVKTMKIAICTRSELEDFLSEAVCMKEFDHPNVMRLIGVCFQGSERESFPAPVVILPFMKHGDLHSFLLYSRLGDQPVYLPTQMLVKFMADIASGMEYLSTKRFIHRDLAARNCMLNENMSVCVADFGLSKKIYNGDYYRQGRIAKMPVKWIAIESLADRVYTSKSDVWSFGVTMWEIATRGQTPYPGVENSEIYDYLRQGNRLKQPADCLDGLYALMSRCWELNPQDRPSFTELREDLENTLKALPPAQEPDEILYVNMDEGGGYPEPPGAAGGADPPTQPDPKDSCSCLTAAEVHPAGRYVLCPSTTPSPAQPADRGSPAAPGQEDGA

Consider `COc1cc(C)c(NC(=O)CN(C)C)cc1Nc1nc(Nc2cccc(F)c2C(N)=O)c2cc[nH]c2n1`, for which the inhibition is 0.49% in [1]; 3.3% in [2]; -0.09% in [3]; 1.95% in test [4]; 4.55% in [5]; 97.8% in [6]. The inhibition in [7] was 88.9%; in test [8] it was 1.11%; in test [9], -0.02%; in [10], 17.6%; in [11], 63.7%; in test [12], 0.68%. The inhibition is 4.45% in [13]; 0.07% in test [14]; 2.64% in test [15]; 3.06% in test [16]; 23.8% in test [17]; 0.31% in test [18]. Moreover, the inhibition in [19] was determined as 0.16%; in test [20] it was 1.05%.
`Nc1nc(-c2ccc3c(c2)C(=Cc2cc(Br)c(O)c(Br)c2)C(=O)N3)cs1`: the inhibition is 1.95% in test [1]; -2.03% in [2]; 7.8% in test [3]; 0.56% in test [4]; 12.7% in [5]; -1.31% in test [6]. For the same molecule, the inhibition was 1.3% in [7]; 0.45% in [8]; 9.86% in [9]; 0.81% in [10]; 2.96% in [11]; -4.1% in test [12]. In addition, the inhibition in test [13] is 5.56%; in test [14] it was -0.96%; in test [15], -0.09%; in test [16] it was -1.42%; in test [17] it was 0.1%; in test [18], -1.45%. Also, the results for the inhibition in test [19] and in test [20] were -0.23% and -4.69%, respectively.
For `CS(=O)(=O)CCNCc1nc(-c2ccc3ncnc(Nc4ccc(F)c(Cl)c4)c3c2)cs1`, the inhibition came to 6.43% in test [1]; 1.82% in test [2]; 18.3% in test [3]; 3.89% in test [4]; 18.2% in test [5]; 0.89% in test [6]. Besides, the inhibition amounted to 3.6% in test [7]; 4.58% in test [8]; 9.66% in test [9]; 0.38% in test [10]; 0.38% in [11]; 1.92% in test [12]. The inhibition in test [13] is 7.95%; in test [14], 0.99%; in test [15], 7.67%; in test [16], 1.05%; in test [17], 5.15%; in [18], 0.64%. In addition, the results for the inhibition in test [19] and in [20] were 4.51% and 2.86%, respectively.
As for `Fc1cccc(COc2ccc(Nc3ncnc4sc(-c5cccs5)cc34)cc2Cl)c1`, the inhibition came to 0.93% in [1]; 1.7% in [2]; 3.31% in test [3]; 1.23% in test [4]; 6.44% in test [5]; 0.25% in test [6]. Also, the inhibition was 0.57% in [7]; 1.27% in test [8]; 5.37% in test [9]; -4.04% in test [10]; 1.51% in test [11]; 1.15% in test [12]. Besides, the inhibition was 3.35% in test [13]; 1.58% in test [14]; 4.35% in test [15]; -1.94% in [16]; 2.02% in test [17]; -0.95% in test [18]. Also, the values for the inhibition in [19] and in [20] were -0.95% and 2.73%, respectively.
On to `NC(=O)c1ccc(-c2nc(-c3ccccn3)c(-c3ccc4c(c3)OCO4)[nH]2)cc1`, for which the inhibition in test [1] was 2.56%; in [2], 1.74%; in [3] it was 2.37%; in [4], 1.82%; in [5], 6.95%; in test [6] it was 1.12%. In addition, the inhibition is 2.39% in test [7]; 1.95% in [8]; 6.03% in test [9]; -3.37% in test [10]; -1.2% in [11]; 1.51% in test [12]. The inhibition is 3.67% in test [13]; 6% in [14]; 2.22% in test [15]; 1.72% in test [16]; 1.4% in test [17]; -0.29% in [18]. Further, the inhibition in [19] worked out at 0.83%; in test [20], 5.75%.
For `Cc1cccc(-c2n[nH]cc2-c2ccc3ncccc3n2)n1`, the inhibition in test [1] amounted to 2.07%; in test [2], 3.03%; in test [3] it was 25.9%; in test [4], 5.29%; in test [5], 37.2%; in test [6], 2.05%. In addition, the inhibition was 0.57% in [7]; 3.75% in test [8]; 8% in [9]; -0.81% in test [10]; 0.83% in test [11]; 1.31% in test [12]. Moreover, the inhibition in test [13] was 3.22%; in test [14], 3%; in test [15], 0.92%; in [16], 0.3%; in [17], 2.48%; in test [18] it was -0.91%. Also, the inhibition in [19] was -1.51%; in test [20], -1.25%.
On to `CCCN1CCC=C(c2ccc(Nc3nc(Nc4ccccc4C(N)=O)c4cc[nH]c4n3)c(C)c2)C1`, for which the inhibition in test [1] stood at 12.1%; in test [2], 1.82%; in test [3], 7.55%; in [4], 5.84%; in test [5], 16.4%; in test [6] it was 76.2%. Moreover, the inhibition in [7] was 82.1%; in test [8], 10%; in [9], 13%; in test [10] it was 8.88%; in test [11] it was 58.1%; in test [12], 1.84%. In addition, the inhibition in test [13] was 9.78%; in test [14], 3.95%; in [15] it was 7.54%; in test [16], 1.91%; in test [17], 17.4%; in test [18], -2.03%. The inhibition is -0.62% in test [19] and -1.32% in test [20].
Take `Nc1ncnc2occ(-c3ccc(NC(=O)Nc4cc(C(F)(F)F)cc(C(F)(F)F)c4)cc3)c12`: the inhibition was 83.3% in [1]; 9.88% in [2]; 42.3% in test [3]; 3.94% in test [4]; 43.5% in test [5]; 2.49% in test [6]. In addition, the inhibition in test [7] was 10.8%; in test [8], 6.22%; in [9], 48.9%; in test [10] it was -0.91%; in test [11] it was 22.1%; in test [12], 2.66%. For the same molecule, the inhibition in test [13] amounted to 36.5%; in [14], 4.42%; in [15], 49.9%; in [16], 1.52%; in test [17], 2.35%; in test [18], 2.44%. Besides, the inhibition in test [19] was determined as 9.01%; in test [20] it was 3.53%.
On to `CCn1c(-c2nonc2N)nc2ccncc21`, for which the inhibition was -0.3% in test [1]; -0.36% in test [2]; 1.17% in [3]; 1.53% in test [4]; 3.89% in test [5]; 1.59% in test [6]. The inhibition is 1.87% in [7]; 2.85% in test [8]; -1.97% in test [9]; -1.17% in test [10]; 1.22% in [11]; 0.68% in test [12]. Further, the inhibition in test [13] was 2.01%; in test [14], 3.88%; in [15], -0.38%; in test [16], -0.74%; in [17] it was -3.65%; in test [18] it was -0.43%. For the same molecule, the inhibition in test [19] is 1.46%; in test [20] it was -1.68%.
In the case of `Nc1nc(-c2ccccn2)c(-c2ccc3ncccc3n2)s1`, the inhibition in test [1] was determined as 3.65%; in test [2], 3.71%; in [3], 3.66%; in test [4], 5.61%; in test [5] it was 12.5%; in test [6], 1.41%. Besides, the inhibition was 4.86% in [7]; 3.71% in test [8]; 8.87% in test [9]; -2.51% in test [10]; -4.26% in test [11]; 2.58% in test [12]. Further, the inhibition in [13] is 1.8%; in test [14], -0.49%; in test [15], 3.73%; in [16] it was 2.76%; in test [17], 7.02%; in [18], 1.06%. The inhibition turned out to be 0.04% in [19] and 9.09% in test [20].
Turning to `COC(=O)Nc1nc2cc(Oc3cccc(NC(=O)Nc4cc(C(F)(F)F)ccc4F)c3)ccc2[nH]1`, the inhibition in [1] was 12.6%; in test [2], 5.16%; in test [3], 19.8%; in [4], 0.82%; in test [5], 24.6%; in [6], -1%. Also, the inhibition in [7] is 0.13%; in test [8] it was 4.08%; in test [9], 41.3%; in test [10], -0.41%; in test [11], 1.25%; in [12] it was -0.47%. The inhibition is 1.35% in [13]; 1.84% in test [14]; -1.52% in [15]; -1.63% in test [16]; -2.33% in test [17]; -0.22% in test [18]. Also, the inhibition in test [19] was -0.18%; in test [20], -2.03%.
For `CC1=C(C(=O)Nc2ccc3[nH]ncc3c2)C(c2ccc3ccccc3c2)CC(=O)N1` (stereo not given), the inhibition in test [1] came out at 22.1%; in test [2] it was 4%; in [3] it was 5.47%; in test [4], 2.85%; in test [5] it was 7.38%; in test [6], 2.78%. Also, the inhibition is 7.11% in [7]; 3.07% in [8]; 8.71% in [9]; -2.62% in test [10]; -3.18% in [11]; 13.4% in [12]. Also, the inhibition was 58.5% in [13]; -1.63% in test [14]; 3.91% in test [15]; 3.76% in [16]; 6.55% in test [17]; 0.23% in [18]. Also, the inhibition was found to be 11.4% in test [19] and 4.44% in test [20].
